D1 antagonist – blocks dopamine activation of the human D1 receptor; HEK293 TREx D1 cells, calcium flux, dopamine EC80; hits give low values; activity change, negative = inhibition, % at 10 µM; 360,000 compounds, 3.2% hits; AID 504652; in the data active = activity change below about -30%
Target sequence (P21728 whole entry, looked up): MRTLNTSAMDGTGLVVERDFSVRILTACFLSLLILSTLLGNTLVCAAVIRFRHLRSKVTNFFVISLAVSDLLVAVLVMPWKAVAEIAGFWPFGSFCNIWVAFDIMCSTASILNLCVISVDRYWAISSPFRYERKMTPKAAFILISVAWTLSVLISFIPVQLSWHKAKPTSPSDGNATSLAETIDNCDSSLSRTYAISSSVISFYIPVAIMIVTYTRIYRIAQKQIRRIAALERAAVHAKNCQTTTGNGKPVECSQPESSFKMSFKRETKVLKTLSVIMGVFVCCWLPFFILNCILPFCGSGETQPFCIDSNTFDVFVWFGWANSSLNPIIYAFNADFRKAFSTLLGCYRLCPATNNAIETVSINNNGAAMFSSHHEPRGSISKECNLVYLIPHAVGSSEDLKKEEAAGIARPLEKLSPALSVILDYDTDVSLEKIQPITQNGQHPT
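Tetracycline-induced HEK293 Trex D1 cells, force-coupled to calcium, dye-loaded; compounds added and read 180 s, then EC80 dopamine added and calcium flux tracked kinetically another 180 s.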
D1 potentiator – human D1 dopamine receptor positive modulation; P21728; AID 504651; potentiation, % at 10 µM; 360,000 compounds, 0.036% hits; HEK293 TREx D1 cells, calcium flux, dopamine EC20 potentiation; in the data active = potentiation above about 30%
TRHR agonist – agonists of human TRH receptor; TRHR cells, calcium flux fluo-8, FDSS agonist mode; activation, % at 2 µM; 360,000 compounds, 0.18% hits; P34981
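Steps: seed TRHR cells overnight; add fluo-8 no-wash Ca dye, RT 30 min–1.5 h; record 10 s baseline; pin-transfer compounds; monitor fluorescence 1 cycle/s for the agonist window. Calcium increases flag candidate agonists.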
TRHR enhancer – allosteric enhancers of human TRH receptor; P34981; TRHR cells, fluo-8 calcium fluorescence, EC20 TRH enhancement; enhancement, % at 2 µM; 360,000 compounds, 0.66% hits; AID 493056; in the data active = enhancement above about 30%
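TRHR-expressing cells loaded with fluo-8 calcium dye were read kinetically (ex 480/em 530) during compound addition, then stimulated with an EC20 of TRH (10 nM final). Enhancement of the Gq-mediated intracellular calcium response was scored.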
D1 agonist – activates the human D1 dopamine receptor; activation, % at 2 µM; 360,000 compounds, 1% hits; P21728; AID 504660; HEK293 T-REx D1 cells, calcium flux, agonist mode
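Inducible HEK293 T-REx D1 cells, force-coupled to calcium signalling, were plated at 4000 cells/well with tetracycline and held overnight at 30 C. After no-wash calcium dye loading, compound-evoked calcium rise over 180 s flagged agonists.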
Numbers stand for hits; i = inactive; nt = not tested or not shown; ! = not active in a repeat. Compounds with a hit are over-represented: about 4.7% of the library has one in this group of screens. Rule as the data show it, unless noted: active = activation above about 30%; inactive = the rest.

SMILES	D1 antagonist	D1 potentiator	TRHR agonist	TRHR enhancer	D1 agonist
Cc1ccc(-n2nc(C)c3c(C)cc(=O)n(CC(=O)Nc4cccc(C)c4C)c32)cc1	i	i	i	i	i
C/C(=N\Nc1cccc(C(=O)O)c1)c1ccc(Cl)s1	-59.1	i	i	i	i
CCOC(=O)c1c(C)oc2nc(C)nc(NCc3ccccc3Cl)c12	i	i	i	i	i
c1ccc(COc2ccccc2CNc2nn[nH]n2)cc1	-75	i	i	i	i
O=C1CCCCC1C(O)c1ccc(Cl)cc1 (stereo not given)	-74	i	i	i	i
COc1ccc(OC)c(/C=C2\N=C(c3ccccc3)OC2=O)c1	i	i	i	i	74.0
CCOc1ccc(NC(=O)CCCc2nnc3n(C)c(=O)c4sccc4n23)cc1	i	i	i	i	i
C/C(=N\Nc1ccc([N+](=O)[O-])cc1)c1ccc(O)cc1	i	i	i	i	37
Fc1ccc(C(CCCn2nnc(-c3cccnc3)n2)c2ccc(F)cc2)cc1	-30	i	i	i	i
OC(CNC1CCCC1)COc1ccccc1Br (stereo not given)	-36.2	i	i	i	i
CCOc1ccc(N2CC(C(=O)NCC(=O)Nc3ccc(F)c(F)c3F)CC2=O)cc1 (stereo not given)	-32	i	i	i	i
CC(CN1CCCCC1)OC(=O)/C=C/c1ccccc1 (stereo not given)	i	i	i	i	i
CCCN(CCC)CC(O)Cn1c2ccccc2c2ccccc21 (stereo not given)	i	i	i	i	31.3
CC(C)(C)OC(=O)N1CCC(c2c(C(=O)NC3CCN(Cc4ccccc4)CC3)cnn2-c2ccc(F)cc2F)CC1	i	i	i	i	i
COc1ccccc1/C=C/C(=O)OCC(=O)Nc1ccccc1Sc1ccccc1	i	i	i	i	50.2
O=C(OCC(=O)N1CCN(C(=O)c2ccco2)CC1)c1ccc(S(=O)(=O)N2CCCCC2)cc1	-57	i	i	i	i
Cc1nn(C(=O)COc2ccccc2)c(C)c1Sc1ccccc1	-65	i	i	i	110
CSc1nc2sc3c(c2c(=O)n1C)CCCC3	i	i	i	i	i
CCN(CC)c1ccc(/C=c2/sc3nnc(-c4ccccc4C)n3c2=O)cc1	i	i	i	i	31
CCc1ccc(CN(Cc2ccco2)C(=O)COc2ccccc2Cl)cc1	i	i	i	i	i
CC1CC(C)CN(C(=O)C2CC(=O)N(c3ccc4c(c3)OCCO4)C2)C1 (stereo not given)	i	i	i	i	i
Nc1cc(=O)[nH]c(SCC(=O)Nc2cc(S(=O)(=O)N3CCCCC3)ccc2Cl)n1	i	i	i	i	i
Brc1ccccc1/C=N/Nc1ccc2ccccc2n1	i	i	i	i	i
CN1C(=O)Cc2cc([S+](=O)([O-])N3CCN([S+](=O)([O-])c4c(F)cccc4F)CC3)ccc21	i	i	i	i	i
COc1ccc(C2CCCN2C(=S)Nc2ccccc2C)cc1OC (stereo not given)	i	i	i	i	i
SMILES	D1 antagonist	D1 potentiator	TRHR agonist	TRHR enhancer	D1 agonist
COc1ccc(N2CCN(c3ncnc4onc(C)c34)CC2)cc1	-36	i	i	i	i
CCOc1ccc(OCC)c(S(=O)(=O)n2cnc(C)c2)c1	i	i	i	32	i
O=C1C=C(N(CCO)Cc2ccccc2)c2ccccc2C1=O	i	i	i	39	i
COc1ccc(OC)c(NC(=O)N(C)CCc2c(C)nn(C)c2C)c1	i	i	i	i	i
O=C(Cn1c(=O)oc2ccccc21)NCc1cccc(Cl)c1	i	i	i	i	i
CCOC(=O)Nc1ccc2c(C)cc(=O)oc2c1	i	i	i	i	i
O=C(c1ccco1)N1CCN(C(c2cccs2)c2sc3ncnn3c2O)CC1 (stereo not given)	i	i	i	i	i
COCc1cc(C)nc2sc(C(=O)Nc3ccc(OC(F)(F)F)cc3)c(N)c12	i	i	i	i	i
COC(=O)c1cccc(NC(=O)C2CCN(S(=O)(=O)Cc3ccccc3)CC2)c1C	i	i	i	i	i
COc1ccc(/C=N/NC(=O)c2cccnc2)cc1CN1CCOCC1	i	i	i	i	i
CCCOc1ccc(-c2nonc2NC(=O)c2cc(OC)c(OC)c(OC)c2)cc1OCCC	i	i	i	i	38.1
CC1CN(CC(O)COC2CCC(C(C)(C)C)CC2)CC(C)O1 (stereo not given)	i	i	i	i	i
CC(=O)N1CCCc2cc(S(=O)(=O)N3CCCC(C(=O)Nc4cccc(Cl)c4C)C3)ccc21 (stereo not given)	-44	i	i	i	i
CC(C)(C)C(=O)N1CCN(c2c(Cl)cccc2[N+](=O)[O-])CC1	-52	i	i	i	i
CCC(C)NC(=S)N1CCN(C(c2ccccc2)c2ccccc2)CC1 (stereo not given)	-31	i	i	i	i
CC(C)C(OC(=O)CNC(=O)c1ccccc1)C(=O)Nc1cc(C(F)(F)F)ccc1Cl (stereo not given)	i	i	i	i	i
COc1ccc([N+](=O)[O-])cc1NS(=O)(=O)c1cc(C(=O)NCc2cccnc2)ccc1Cl	i	i	i	i	i
CN(C(=O)c1ccno1)c1nnc(-c2ccccn2)s1	-35	i	i	i	i
COc1cccc(NC(=O)c2cc3cccc(OC)c3o/c2=N\O)c1	i	i	i	i	i
COc1ccc(OC)c(NC(=O)Nc2cccc(Cn3cccn3)c2)c1	-35.8	i	i	i	i
c1ccc2c(c1)OCCOCCOCCOCCOCCOc1ccccc1OCCOCCOCCO2	-36	i	i	i	i
COc1ccc(-c2nc(CNS(=O)(=O)c3ccc(F)cc3)cs2)cc1	-32	i	i	i	i
COc1ccc(C(c2sc3nc(C)nn3c2O)N2CCC(O)CC2)cc1OC (stereo not given)	i	i	i	i	i
O=C(Nc1nnc(S(=O)(=O)N2CCCCCC2)s1)c1ccccc1Cl	-40.7!	i	i	i	i
CC1(C(=O)O)CCC(C(=O)Nc2cccc(F)c2)C1(C)C (stereo not given)	i	i	i	i	i
SMILES	D1 antagonist	D1 potentiator	TRHR agonist	TRHR enhancer	D1 agonist
O=C(COC(=O)CCc1ccc(S(=O)(=O)N2CCOCC2)cc1)Nc1ccc(Cl)cn1	i	i	i	i	35.8!
O=C(c1c(Cl)cccc1Cl)N1CCN(c2ncccn2)CC1	i	i	i	i	i
Cc1ccc(CN(C)C(=O)COC(=O)CSc2cc(C)c3ccccc3n2)cc1	i	i	i	i	i
Cc1[nH]nc(N2CCCCCC2)c1[N+](=O)[O-]	-40.8	i	i	i	i
CC(C)Cn1c(-c2ccco2)nc2c(c(=O)c3ccccc3n2C)c1=O	i	i	i	i	i
Cc1c(C(=O)Nc2ccncc2)sc2nc(-c3ccccc3)cn12	-34	i	i	i	i

Compound activity: PubChem BioAssay, National Center for Advancing Translational Sciences (NCATS)
